From PubChem BioAssay (NCI)
Compounds without any hit were thinned out: in the full panel of roughly 79,000, 15% have a hit. Cut-off read from the data, not from the text of the source: active = growth inhibition above about 70%; inactive = the rest.

What was measured:
[1] = NCI Yeast Anticancer Drug Screen. Data for the rad50 strain (AID 155);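 note: 0% = growth of vehicle-only cultures of the same strain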; conditions: S. cerevisiae rad50 strain growth inhibition; at 50.0 µM; active compounds read high
Procedure, shortened: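 Vehicle-treated cultures provide the reference for the growth inhibition reported for compound-exposed, repair-deficient yeast.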

[2] = NCI Yeast Anticancer Drug Screen. Data for the mec2-1 strain (AID 157); conditions: S. cerevisiae mec2-1 strain, at 50.0 µM, active compounds read high
Procedure, shortened: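 mec2-1 yeast strain, carrying an alteration in DNA damage repair or cell cycle control, was exposed to compounds; growth inhibition was measured relative to vehicle-treated controls.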

[3] = NCI Yeast Anticancer Drug Screen. Data for the sgs1 mgt1 strain (AID 161);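 note: 0% = growth of cultures given vehicle only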; conditions: S. cerevisiae sgs1 mgt1 strain, at 50.0 µM, active compounds read high
Procedure, shortened: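 Percent growth inhibition was derived by comparing compound-exposed mutant yeast with vehicle-exposed cultures. The strain carries alterations in DNA damage repair.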

[4] = NCI Yeast Anticancer Drug Screen. Data for the cln2 rad14 strain (AID 165);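 note: 0% = growth equal to vehicle treated cultures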; conditions: S. cerevisiae cln2 rad14 strain, at 50.0 µM, active compounds read high
Procedure, shortened: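 Yeast carrying cln2 and rad14 alterations (cell cycle control and DNA damage repair) were exposed to compounds. Growth inhibition was measured against vehicle-treated controls.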

[5] = NCI Yeast Anticancer Drug Screen. Data for the bub3 strain (AID 167); conditions: S. cerevisiae bub3 mutant strain, at 50.0 µM, active compounds read high
Procedure, shortened: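 Mutant yeast screening strain plus compound; vehicle-treated cultures serve as the 0% inhibition reference.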

[6] = NCI Yeast Anticancer Drug Screen. Data for the mlh1 rad18 strain (AID 175); conditions: S. cerevisiae mlh1 rad18 strain growth inhibition; at 50.0 µM; active compounds read high
Procedure, shortened: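 Growth inhibition of the yeast strain was measured after compound exposure and expressed relative to vehicle-treated controls. The strain carries defined defects in DNA damage repair.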

Measured: growth inhibition

COc1cc(C=Nc2ccc(C(C)C)cc2)cc(OC)c1OC
inactive: [1] 9.25% | [2] 13.3% | [3] 19.1% | [4] 8.35% | [5] -4.65% | [6] 12.7%

CCCCc1ccc(-n2c(C)nc3[nH]cc(C)c3c2=N)cc1
inactive: [1] -1.35% | [2] -10.9% | [3] -3.5% | [4] -1.75% | [5] -2.5% | [6] -3.75%

NNc1nnc(NN)c2ccccc12
inactive: [1] 1.75% | [2] -2.05% | [3] 0.8% | [4] 3.65% | [5] 4.45% | [6] 4.7%

N#C/C(=C\n1c(=S)[nH]c2ccc([N+](=O)[O-])cc21)c1cccc(Cl)c1
inactive: [1] -25.2% | [2] -13.9% | [3] -34.1% | [4] 3.75% | [5] -2.45% | [6] -11.2%

O=C(Nc1ccccc1Cl)Nc1ccccc1Br
inactive: [1] 16.8% | [2] 11.7% | [3] 14.7% | [4] 12.2% | [5] 6.8% | [6] -17.3%

Cc1cnc2c(N)nc(-c3ccccc3)nc2n1
inactive: [1] 8.55% | [2] -2.1% | [3] -6.9% | [4] -39.4% | [5] -5.15% | [6] -0.45%

Cc1ccc(S(=O)(=O)N(C)C(C(=O)O)c2ccccc2)cc1 (centres undefined)
inactive: [1] 22.4% | [2] -1.35% | [3] 7.15% | [4] -20.6% | [5] -7.8% | [6] 3%

CC=C/C=C/[C@@H]1O[C@](O)([C@H](CC)C(=O)NC/C=C/C=C(\C)[C@@H](OC)[C@@H](C)[C@@H]2O[C@H](/C=C/C=C/C=C(\C)C(=O)c3c(O)cc[nH]c3=O)[C@H](O)[C@@H]2O)[C@H](O)[C@H](O)C1(C)C
inactive: [1] 35.2% | [2] 18.9% | [3] 38.9% | [4] 36.2% | [5] 29.9% | [6] 15.6%

O=C(O)CCCc1ccccc1[N+](=O)[O-]
inactive: [1] -16.7% | [2] -41.8% | [3] -6.4% | [4] -2.35% | [5] -18.9% | [6] -19.8%

O=P(O)(O)CCC(O)CO (centres undefined)
inactive: [1] -12.5% | [2] 10.3% | [3] -11.6% | [4] -78.2% | [5] 4.6% | [6] -17.5%

CSc1nc2c(c(=O)n(C)c(=O)n2C)n1C
inactive: [1] 30.4% | [2] -3.25% | [3] -10.7% | [4] 8.15% | [5] 9.15% | [6] 24.9%

O=C(O)c1ccccc1C(=O)OCc1ccccc1
inactive: [1] -0.15% | [2] 16.1% | [3] 6.25% | [4] -11.2% | [5] 8.25% | [6] 11.9%

CN(C)CCn1cnc2sc3ccccc3c21
inactive: [1] -8.35% | [2] -15.5% | [3] -23.8% | [4] 24% | [5] -6.35% | [6] -23.8%

COc1ccc(CC2CC(Cc3ccc(OC)c(OC)c3)C(=O)O2)cc1OC (centres undefined)
inactive: [1] -33.9% | [2] 15.7% | [3] -23.4% | [4] -33.2% | [5] 3.95% | [6] 2.85%

CC(=O)OCC1OC(n2cnc3c(N)ncnc32)C2OC(C)(C)OC12 (centres undefined)
inactive: [1] 11.4% | [2] -30.2% | [3] -19.1% | [4] 1.45% | [5] -1.9% | [6] -12.8%

CC1OC(OC2C(OC(=O)[C@]34CCC(C)(C)C[C@H]3C3=CC[C@@H]5[C@@]6(C)CC[C@H](OC7OC(C(=O)O)C(O)C(OC8OCC(O)C(O)C8O)C7O)C(C)(C)[C@@H]6CC[C@@]5(C)[C@]3(C)CC4)OCC(O)C2O)C(O)C(OC2OCC(O)C(O)C2O)C1OC1OCC(O)C(OC2OCC(O)C(O)C2O)C1O (some centres undefined)
inactive: [1] 17.1% | [2] 21.2% | [3] 19.6% | [4] 31.2% | [5] 38.4% | [6] 29.8%

CCN(CC)C(COC(=O)Nc1ccccc1)COC(=O)Nc1ccccc1
inactive: [1] 1.85% | [2] -2.3% | [3] 0.6% | [4] -13.8% | [5] -18.9% | [6] 3.05%

COC1=NC(NC2OCC(O)C(O)C2O)=C(NC(C)=O)CN1C (centres undefined)
inactive: [1] -46.5% | [2] -41.4% | [3] -20.1% | [4] -3.65% | [5] -31.7% | [6] -22.4%

c1ccc(-c2cnc3cccnc3n2)cc1
inactive: [1] -2.1% | [2] -24.7% | [3] -19.2% | [4] -36.5% | [5] -10.1% | [6] -12.6%
